# Experimental data published in the supplement of paper PMC12282887.
# ± gives the standard deviation of the averaged measurements.
# Tested on: E. coli BW25113 marRABp lux reporter
# Assay: promoter activity interaction Z-score (Lux/OD deviation from empty-vector control); higher = stronger promoter induction by the compound
# Experimental: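 E. coli BW25113 (wild type or ΔmarA/ΔsoxS/Δrob) carrying pTU175 luxCDABE promoter reporters was grown in LB in 384-well plates at 37°C with each of 94 compounds at 4 two-fold concentrations, in biological duplicates. Luminescence and OD600 were read every 30 min for 12 h and integrated as AUC over 8 h (0-8 h WT, 1-9 h mutants). Lux AUC was divided by OD AUC; the interaction score is the residual of a Huber robust fit of each promoter against the empty-vector control, then Z-transformed per promoter.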
structure (smiles),measurement,setting,value
CN(C)[C@@H]1C(O)=C(C(N)=O)C(=O)[C@@]2(O)C(O)=C3C(=O)c4c(O)cccc4[C@@](C)(O)[C@H]3C[C@@H]12 [Tetracycline],promoter activity interaction Z-score,"0.056 µg/ml, genetic background: wild type",0.665 ± 0.88
same,promoter activity interaction Z-score,"0.056 µg/ml, genetic background: ΔmarA",1.07 ± 0.1
same,promoter activity interaction Z-score,"0.056 µg/ml, genetic background: Δrob",0.256 ± 0.36
same,promoter activity interaction Z-score,"0.056 µg/ml, genetic background: ΔsoxS",0.136 ± 0.061
same,promoter activity interaction Z-score,"0.11 µg/ml, genetic background: wild type",2.13 ± 0.84
same,promoter activity interaction Z-score,"0.11 µg/ml, genetic background: ΔmarA",1.76 ± 0.44
same,promoter activity interaction Z-score,"0.11 µg/ml, genetic background: Δrob",0.771 ± 0.16
same,promoter activity interaction Z-score,"0.11 µg/ml, genetic background: ΔsoxS",1.22 ± 0.7
same,promoter activity interaction Z-score,"0.22 µg/ml, genetic background: wild type",2.83 ± 0.4
same,promoter activity interaction Z-score,"0.22 µg/ml, genetic background: ΔmarA",3.06 ± 0.18
same,promoter activity interaction Z-score,"0.22 µg/ml, genetic background: Δrob",1.16 ± 0.43
same,promoter activity interaction Z-score,"0.22 µg/ml, genetic background: ΔsoxS",2.13 ± 0.087
same,promoter activity interaction Z-score,"0.44 µg/ml, genetic background: wild type",2.24 ± 1
same,promoter activity interaction Z-score,"0.44 µg/ml, genetic background: ΔmarA",0.451 ± 0.1
same,promoter activity interaction Z-score,"0.44 µg/ml, genetic background: Δrob",0.992 ± 0.29
same,promoter activity interaction Z-score,"0.44 µg/ml, genetic background: ΔsoxS",2.56
Cc1cc(NS(=O)(=O)c2ccc(N)cc2)no1 [Sulfamethoxazole],promoter activity interaction Z-score,"3.2 µg/ml, genetic background: wild type",0.00674 ± 0.34
same,promoter activity interaction Z-score,"3.2 µg/ml, genetic background: ΔmarA",0.0321 ± 0.081
same,promoter activity interaction Z-score,"3.2 µg/ml, genetic background: Δrob",0.113 ± 0.29
same,promoter activity interaction Z-score,"3.2 µg/ml, genetic background: ΔsoxS",-0.135 ± 0.18
same,promoter activity interaction Z-score,"6.3 µg/ml, genetic background: wild type",0.078 ± 0.084
same,promoter activity interaction Z-score,"6.3 µg/ml, genetic background: ΔmarA",0.138 ± 0.34
same,promoter activity interaction Z-score,"6.3 µg/ml, genetic background: Δrob",0.302 ± 0.037
same,promoter activity interaction Z-score,"6.3 µg/ml, genetic background: ΔsoxS",0.0733 ± 0.34
same,promoter activity interaction Z-score,"12.7 µg/ml, genetic background: wild type",0.411 ± 0.27
same,promoter activity interaction Z-score,"12.7 µg/ml, genetic background: ΔmarA",0.542 ± 0.015
same,promoter activity interaction Z-score,"12.7 µg/ml, genetic background: Δrob",0.6901 ± 0.0031
same,promoter activity interaction Z-score,"12.7 µg/ml, genetic background: ΔsoxS",0.275 ± 0.14
same,promoter activity interaction Z-score,"25.3 µg/ml, genetic background: wild type",0.782 ± 0.098
same,promoter activity interaction Z-score,"25.3 µg/ml, genetic background: ΔmarA",1.15 ± 0.06
same,promoter activity interaction Z-score,"25.3 µg/ml, genetic background: Δrob",1.2 ± 0.13
same,promoter activity interaction Z-score,"25.3 µg/ml, genetic background: ΔsoxS",1.31 ± 0.61
Cn1c(=O)c2c(ncn2C)n(C)c1=O [Caffeine],promoter activity interaction Z-score,"24.3 µg/ml, genetic background: wild type",0.925 ± 0.19
same,promoter activity interaction Z-score,"24.3 µg/ml, genetic background: ΔmarA",1.52 ± 0.3
same,promoter activity interaction Z-score,"24.3 µg/ml, genetic background: Δrob",0.0874 ± 0.094
same,promoter activity interaction Z-score,"24.3 µg/ml, genetic background: ΔsoxS",0.874 ± 0.41
same,promoter activity interaction Z-score,"48.5 µg/ml, genetic background: wild type",1.58 ± 0.15
same,promoter activity interaction Z-score,"48.5 µg/ml, genetic background: ΔmarA",1.47 ± 0.32
same,promoter activity interaction Z-score,"48.5 µg/ml, genetic background: Δrob",-0.0293 ± 0.12
same,promoter activity interaction Z-score,"48.5 µg/ml, genetic background: ΔsoxS",1.28 ± 0.27
same,promoter activity interaction Z-score,"97.1 µg/ml, genetic background: wild type",1.63 ± 0.018
same,promoter activity interaction Z-score,"97.1 µg/ml, genetic background: ΔmarA",2.83 ± 0.69
same,promoter activity interaction Z-score,"97.1 µg/ml, genetic background: Δrob",0.0326 ± 0.04
same,promoter activity interaction Z-score,"97.1 µg/ml, genetic background: ΔsoxS",1.55 ± 0.65
same,promoter activity interaction Z-score,"194.2 µg/ml, genetic background: wild type",3.65 ± 0.97
same,promoter activity interaction Z-score,"194.2 µg/ml, genetic background: ΔmarA",4.03 ± 0.93
same,promoter activity interaction Z-score,"194.2 µg/ml, genetic background: Δrob",0.103 ± 0.13
same,promoter activity interaction Z-score,"194.2 µg/ml, genetic background: ΔsoxS",2.91 ± 1.6
